Reference: the supplement of paper PMC6555819

How the values were obtained:
Test in all cases: PBM binding z-score (relative to random genomic background probes); higher = stronger binding; sequences stand for … in GC…GCGATTGACAGCGTAGAATGAAGG
[1] = test system: RARb homodimer (NR concentration 270 nM)
Procedure, shortened: (§1)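 Ligand-free nuclear receptor dimers were bound for 1 h to custom Agilent 4×180K protein-binding microarrays. Detection used antibodies against each partner (one per run). Binding z-scores rest on regression-normalized fluorescence, with random background probes as the reference.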

[2] = test system: RARg:RXRa (NR concentration 270 nM, RXRa partner concentration 90 nM)
Procedure, shortened: as §1

[3] = test system: RARg homodimer (NR concentration 270 nM)
Procedure, shortened: as §1

[4] = test system: RXRa DBDmut IVT, anti-RXR (DBD mutation: RXRa K156A/R161A, NR concentration 90 nM)
Procedure, shortened: as §1

[5] = test system: RXRa homodimer (NR concentration 180 nM)
Procedure, shortened: as §1

[6] = test system: THRa:RXRa (NR concentration 90 nM, RXRa partner concentration 90 nM)
Procedure, shortened: as §1

[7] = test system: THRa homodimer (NR concentration 90 nM)
Procedure, shortened: as §1

[8] = test system: VDR:RXRa (NR concentration 270 nM, RXRa partner concentration 90 nM)
Procedure, shortened: as §1

[9] = test system: VDR homodimer (NR concentration 270 nM)
Procedure, shortened: as §1

Row | Sequence | PBM binding z-score [1] | PBM binding z-score [2] | PBM binding z-score [3] | PBM binding z-score [4] | PBM binding z-score [5] | PBM binding z-score [6] | PBM binding z-score [7] | PBM binding z-score [8] | PBM binding z-score [9]
1 | CCTGCTATGTCATGGTCAGCTAATCTACAGTATG | 0.419 | 0.518 | 0.62 | 0.877 | 0.209 | -0.0552 | -0.368 | -0.0549 | -0.566
2 | CGAACTAGGTCATTGTCAGGACAGTGAATAGTAA | 2.62 | 4.33 | 4.35 | 2.31 | 2.37 | 4.27 | 2.09 | 2.52 | 1.82
3 | ATTAGCAGGCCAAGGGTCACTCAAGATTAGTCCG | 3.64 | 4.22 | 3.71 | 0.43 | 4.3 | 2.7 | 0.321 | 2.92 | 0.941
4 | TCTAGTTGGTCACGGAGGTCGCACACGACGGGTA | 2.48 | 2.11 | 2.3 | 0.614 | 2.16 | 1.91 | 0.625 | 4.06 | 1.18
5 | CCGACTGGGGCATAAGGTTACCATTAGCCAGCCC | 1.82 | 1.34 | 0.904 | -0.204 | 1.08 | 1.87 | 1.37 | -0.0219 | -0.611
6 | CCTACTGGGCCAAAATGGTCATTGATGCCGATAA | 0.177 | 0.104 | 0.0823 | -0.811 | -0.05 | -0.37 | -0.637 | -0.0666 | -0.747
7 | TCTGCTAGGTCACTTGGTCAGCTAACGAGCTGCC | 3.07 | 4.03 | 4.52 | 1.54 | 2.41 | 2.58 | 0.574 | 1.3 | 0.129
8 | TCATATAGGTAATCCAGGTGAAAGTCGGCATCTA | 0.511 | 0.501 | 0.455 | 1.5 | 0.995 | 2.41 | 1.35 | 1.1 | 0.168
9 | TTTTGTAGATCAATAGAGGTTAAGAAAGTGCGCT | 1.27 | 0.945 | 0.869 | -0.0202 | 1.52 | 2.28 | -0.0563 | 2.09 | 0.777
10 | TTACCAAGGTGAGCTGAGGCCGTTGATCCAACTC | 0.505 | -0.177 | -0.0104 | -0.748 | -0.163 | 3.6 | 0.533 | 0.537 | -0.339
11 | ATTTCTAGGTAAAAGTTCAGTGAATCCCGAGGAT | 2.3 | 2.15 | 2.03 | 1.21 | 1.88 | 1.64 | 0.543 | 1.77 | 2.1
12 | TCTCGGAGGACATGAAAGGTCAGAGCTCGACATC | 4.53 | 4.22 | 4.21 | 1.18 | 3.67 | 3.34 | 0.586 |  | 0.768
13 | CGTCAAAGTTAAACTAAGGTAACGTAAAGCACGC | 0.585 | 0.536 | 0.659 | 0.0253 | 0.521 | 4.04 | 1.78 | 0.371 | 0.399
14 | ATATGTAGGTTAAGTGTCATTCAGGTTGGTTCGC | 2.02 | 1.53 | 1.47 | 1.1 | 1.9 | 1.58 | 1.08 | 2.28 | 1.53
15 | ATCTCTAAGTAAGACTCAGTTCAGTGAAGAACGC | 0.513 | 0.345 | 0.42 | 0.804 | -0.0426 | 0.401 | 0.351 | 0.712 | 1.57
16 | GCTGCTATGTCAGGTTGGTCAGCTAACGGGTACG | 0.477 | -0.153 | 0.0688 | 0.041 | -0.315 | -0.187 | -0.332 | -0.421 | -0.186
17 | ATCTCTAGGTAACCAAGTCCAGTGAATGCCGAAC | 0.289 | 0.196 | 0.238 | 0.275 | 0.184 | 0.825 | 0.807 | 0.999 | 0.463
18 | GATACAGGGTCTGCTAGAGGCCAGAGTATGGAAA | 0.393 | 0.857 | 0.279 | -0.877 | -0.0451 | -0.093 | -0.687 | -0.492 | -0.39
